Measurements published in PubChem BioAssay (Tox21).
Records with an inconclusive call do not appear. Activity calls are given as the source filed them. Unless noted, calls come from the whole dose curve; as a rule, active = well fitted curve in the direction sought with a large enough effect in the repeat runs; inconclusive = weak or mixed curves; inactive = no such curve, though single readings can be large; an effect the other way counts as inactive or inconclusive.

How the values were obtained:
[1] = target: Thyrotropin receptor (Homo sapiens) (UniProt P16473); experiment: qHTS assay to identify small molecule agonists of the thyroid stimulating hormone receptor (TSHR) signaling pathway (AID 1224843; calls by dose curve; note: nearly all actives have a fitted effect of over 45% in size)
Procedure, shortened: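 Agonist-mode screen: TSHR HEK293 cells received test chemicals for half an hour at room temperature, then HTRF cAMP detection reagents for one hour prior to fluorescence measurement. Each chemical ran as a 15-concentration series, triplicated.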

[2] = qHTS assay to identify small molecule agonists of the hypoxia (HIF-1) signaling pathway - cell viability counter screen (AID 1224844; calls by dose curve; note: nearly all actives have a fitted effect of over 50% in size)
Procedure, shortened: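 Cytotoxicity was measured in parallel with the HRE-driven beta-lactamase readout: after 17 hrs of compound exposure at 37C, HRE-bla ME-180 cells received CellTiter-Glo and luminescence was recorded 30 min later.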

[3] = qHTS assay to identify small molecule agonists of the hypoxia (HIF-1) signaling pathway (AID 1224846; active = well fitted activation curve with a large enough effect in the signal ratio in the repeat runs, not every such curve was filed as active; the % refers to the signal ratio)
Procedure, shortened: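 Compounds from the Tox21 10K library, dissolved in DMSO, are tested for induction of a hypoxia response element–controlled beta-lactamase reporter in ME-180 cells. Exposure lasts 17 hrs at 37C after a 5 hr settling period, followed by CCF4-AM FRET substrate.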

[4] = qHTS assay to identify small molecule agonists of H2AX - cell viability counter screen (AID 1224847; calls by dose curve;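 note: wild-type CHO-K1 cells; top concentration of the series differs between compounds; nearly all actives have a fitted effect of over 30% in size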)
Procedure, shortened: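 For this counter screen, overnight-attached CHO-K1 cells received test compounds (15 concentrations, 0.76% DMSO final); 3 hr later at 37C, CellTiter-Glo reagent was added and luminescence recorded after 30 min at room temperature.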

[5] = qHTS RealTime-Glo MT Cell Viability Assay in HepG2 cells - 24 hour (AID 1224867); note: nearly all actives have a fitted effect of over 50% in size
Procedure, shortened: (§1)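 Viability was tracked continuously by NanoLuc luminescence from prosubstrate reduced by living HepG2 cells, at successive time points over 40 h of compound exposure. Cells with reagent were preincubated 5 h at 37 °C before compound addition.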

[6] = qHTS RealTime-Glo MT Cell Viability Assay in HEK293 cells - 32 hour (AID 1224868); note: top concentration of the series differs between compounds; nearly all actives have a fitted effect of over 50% in size
Procedure, shortened: (§2)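 Viability tracked continuously by luminescence as live cells reduce a prosubstrate for NanoLuc; HEK293 cells preincubated 5 h, compound-treated at 37 C, and read at 0, 8, 16, 24, 32 and 40 h.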

[7] = A CellTox Green Cytotoxicity Assay to monitor cytotoxicity in HEK293 cells - 0 hour (AID 1224869); note: nearly all actives have a fitted effect of over 50% in size
Procedure, shortened: (§3)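 Cells (HEK293, 600/well) and dye reagent are dispensed together. After 5 h at 37 C, 23 nL compound is pinned in. Plates stay at 37 C for 40 h with fluorescence read at 0h, 8h, 16h, 24h, 32h and 40h.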

[8] = qHTS RealTime-Glo MT Cell Viability Assay in HepG2 cells - 40 hour (AID 1224870); note: nearly all actives have a fitted effect of over 50% in size
Procedure, shortened: (§4)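 HepG2 cells (600/well) mixed with RealTime-Glo MT reagent, settled 5 h at 37 C/5% CO2 before compound addition. Nonlytic NanoLuc luminescence from viable-cell prosubstrate reduction read repeatedly during 40 h treatment at 37 C.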

[9] = A CellTox Green Cytotoxicity Assay to monitor cytotoxicity in HEK293 cells - 40 hour (AID 1224871); note: nearly all actives have a fitted effect of over 45% in size
Procedure, shortened: as §3

[10] = qHTS RealTime-Glo MT Cell Viability Assay in HEK293 cells - 16 hour (AID 1224872)
Procedure, shortened: as §2

[11] = qHTS RealTime-Glo MT Cell Viability Assay in HepG2 cells - 8 hour (AID 1224873); note: nearly all actives have a fitted effect of over 55% in size
Procedure, shortened: as §4

[12] = qHTS RealTime-Glo MT Cell Viability Assay in HEK293 cells - 40 hour (AID 1224874); conditions: RealTime-Glo luminescence; max response: active compounds read low; note: nearly all actives have a fitted effect of over 50% in size
Procedure, shortened: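 Real-time viability in HEK293: signal arises when living cells convert a prosubstrate for NanoLuc in the medium, so luminescence tracks viable cell number. Compound (23 nL, DMSO) added 5 h post-seeding; kinetic reads at 0–40 h, 37 C.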

[13] = A CellTox Green Cytotoxicity Assay to monitor cytotoxicity in HepG2 cells - 16 hour (AID 1224876); note: nearly all actives have a fitted effect of over 45% in size
Procedure, shortened: (§5)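 Cells and non-lytic dye reagent are dispensed together (600 HepG2 cells/well) and incubated 5 h before DMSO compound transfer. Kinetic fluorescence is then recorded in the same wells during 40 h at 37 C.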

[14] = qHTS RealTime-Glo MT Cell Viability Assay in HepG2 cells - 32 hour (AID 1224877); note: nearly all actives have a fitted effect of over 55% in size
Procedure, shortened: as §1

[15] = A CellTox Green Cytotoxicity Assay to monitor cytotoxicity in HepG2 cells - 24 hour (AID 1224878); note: nearly all actives have a fitted effect of over 45% in size
Procedure, shortened: as §5

[16] = A CellTox Green Cytotoxicity Assay to monitor cytotoxicity in HepG2 cells - 40 hour (AID 1224879); note: nearly all actives have a fitted effect of over 40% in size
Procedure, shortened: as §5

[17] = qHTS assay to identify small molecule antagonists of the estrogen related receptor (ERR) signaling pathway from Tox21 library (AID 1224848); note: nearly all actives have a fitted effect of over 50% in size
Procedure, shortened: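 Quantitative high-throughput format: ERR reporter cells (2,000/well) pre-incubated 6 h, treated 18 h at 37 C with compounds in DMSO alongside positive and negative controls, then read by ONE-Glo luminescence.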

[18] = qHTS assay to identify small molecule agonists of the estrogen related receptor (ERR) signaling pathway from Tox21 library (AID 1224849; calls by dose curve; note: nearly all actives have a fitted effect of over 15% in size); conditions: ERR reporter cell line, ONE-Glo luciferase, 18 h; at 92.4 µM (top of the series) unless noted
Procedure, shortened: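 Cells carrying the ERR reporter were plated and allowed to settle for 6 h, exposed to library compounds for 18 h at 37 C, then lysed with ONE-Glo and luminescence measured.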

[19] = A CellTox Green Cytotoxicity Assay to monitor cytotoxicity in HEK293 cells - 24 hour (AID 1224875); note: nearly all actives have a fitted effect of over 45% in size
Procedure, shortened: as §3
% is set by controls: 0 for no effect and ±100 for the full control effect.

Sequence of Thyrotropin receptor (Homo sapiens) (P16473 whole entry, looked up): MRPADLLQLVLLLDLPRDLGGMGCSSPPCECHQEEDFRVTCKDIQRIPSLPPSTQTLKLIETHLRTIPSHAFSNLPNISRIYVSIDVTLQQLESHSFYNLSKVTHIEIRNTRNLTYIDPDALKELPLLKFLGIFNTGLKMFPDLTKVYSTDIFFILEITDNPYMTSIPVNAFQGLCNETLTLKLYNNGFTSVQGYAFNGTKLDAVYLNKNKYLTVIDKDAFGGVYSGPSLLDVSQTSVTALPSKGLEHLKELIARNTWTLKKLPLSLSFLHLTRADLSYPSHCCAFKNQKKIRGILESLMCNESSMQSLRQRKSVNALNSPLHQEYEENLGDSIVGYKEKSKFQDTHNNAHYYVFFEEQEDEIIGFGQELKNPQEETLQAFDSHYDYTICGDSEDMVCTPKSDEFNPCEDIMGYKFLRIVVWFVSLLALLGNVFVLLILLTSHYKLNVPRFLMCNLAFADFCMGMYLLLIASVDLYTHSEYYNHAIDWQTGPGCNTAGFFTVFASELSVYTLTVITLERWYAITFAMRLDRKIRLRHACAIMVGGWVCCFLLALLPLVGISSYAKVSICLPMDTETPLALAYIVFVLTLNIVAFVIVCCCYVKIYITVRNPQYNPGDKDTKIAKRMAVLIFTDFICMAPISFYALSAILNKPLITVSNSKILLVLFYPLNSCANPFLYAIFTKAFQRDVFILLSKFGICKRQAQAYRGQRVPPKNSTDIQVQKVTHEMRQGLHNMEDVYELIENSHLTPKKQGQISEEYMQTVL

NC(=O)c1cn(Cc2c(F)cccc2F)nn1
inactive: Potency [1] | Potency [2] | outcome [3] | Potency [4] | Potency [5] | Potency [6] | Potency [7] | Potency [8] | Potency [9] | Potency [10] | Potency [11] | max response [12] 4.6% | Potency [13] | Potency [14] | Potency [15] | Potency [16]

CC1(C)C(O)C(C)(C)C1O (stereo not given)
inactive: Potency [1] | Potency [2] | outcome [3] | Potency [4] | Potency [17] | activity change, positive = activation [18] 1.44% | Potency [5] | Potency [6] | Potency [7] | Potency [8] | Potency [9] | Potency [10] | Potency [11] | max response [12] 0.527% | Potency [19] | Potency [13] | Potency [15] | Potency [16]

CN1N=C(C(N)=O)CCC1=O
inactive: Potency [1] | Potency [2] | outcome [3] | Potency [4] | Potency [17] | Potency [5] | Potency [6] | Potency [7] | Potency [8] | Potency [9] | Potency [10] | Potency [11] | max response [12] 0.803% | Potency [19] | Potency [14] | Potency [15] | Potency [16]

CCOC(=O)[C@H](CCc1ccccc1)N[C@@H](C)C(=O)N1[C@H](C(=O)O)C[C@@H]2CCC[C@@H]21
inactive: Potency [1] | Potency [2] | Potency [4] | Potency [17] | activity change, positive = activation [18] 3.92% [at 42.5 µM] | Potency [5] | Potency [6] | Potency [7] | Potency [8] | Potency [9] | Potency [10] | Potency [11] | max response [12] 6.09% | Potency [13] | Potency [14] | Potency [15] | Potency [16]

Cn1c(N)c(N=O)c(=O)n(C)c1=O
inactive: Potency [1] | Potency [2] | outcome [3] | Potency [4] | Potency [17] | activity change, positive = activation [18] -7.21% | Potency [5] | Potency [7] | Potency [8] | Potency [9] | Potency [10] | Potency [11] | max response [12] 4.01% | Potency [19] | Potency [14] | Potency [15] | Potency [16]

CCCCCCCCS(=O)(=O)Cl
inactive: Potency [1] | Potency [2] | outcome [3] | Potency [4] | Potency [17] | Potency [5] | Potency [7] | Potency [8] | Potency [9] | Potency [10] | Potency [11] | max response [12] 19.7% | Potency [19] | Potency [13] | Potency [14] | Potency [15] | Potency [16]

C=C[Si](OC(=C)C)(OC(=C)C)OC(=C)C
inactive: Potency [1] | Potency [2] | outcome [3] | Potency [4] | Potency [17] | activity change, positive = activation [18] -0.275% | Potency [5] | Potency [6] | Potency [7] | Potency [8] | Potency [9] | Potency [10] | Potency [11] | max response [12] 13.4% | Potency [19] | Potency [14] | Potency [15] | Potency [16]
